In PubChem BioAssay AID2391 (Southern Research Specialized Biocontainment Screening …, 2010):
About 410 (0.13%) of roughly 310,000 compounds were called active. Another 2% or so got no clear call; they are omitted. How the calls were made is not given here. Only a sample is shown. Potency and affinity values are given separately.

assay: inhibition of RSV-induced cytopathic effect – HEp-2 cells, primary 10 µM value included (AID 2391); conditions: at 10 µM, hits give high values

CPE inhibition, inactive:
CC1CCN(CC(=O)Nc2ccc(S(=O)(=O)N3CCCCC3)cc2)CC1 -0.34%
Cc1ccc(N2CC(C(=O)Nc3ccc(S(=O)(=O)N4CCOCC4)cc3)CC2=O)cc1 (centres undefined) -0.55%
COc1ccc(CCNC(C)=O)cc1 3.67%
CCOC(=O)C1(Cc2cccc(OC)c2)CCN(CCO)CC1 -1.67%
Cc1c(C(=O)N(C)Cc2cccc(F)c2)oc2c(Cl)cccc12 18%
COc1cc(-c2nc3c(c(C)nn3-c3ccccc3)c3cc(OC)c(OC)cc23)ccc1O 57.5%
COc1cc2c(-c3ccccc3O)nc3c(c(C)nn3-c3ccccc3)c2cc1OC 1.81%
Cc1ccc(Nc2nc(CSc3nnc(-c4ccncc4)n3C)cs2)cc1 1.07%
Cc1cc(C)n2nc(SCc3c(F)cccc3Cl)nc2n1 0.85%
CN(C)S(=O)(=O)c1ccc2c(c1)C(=NO)c1cc(S(=O)(=O)N(C)C)ccc1-2 2.67%
CN(CCO)S(=O)(=O)c1ccc2c(c1)C(=NO)c1cc(S(=O)(=O)N(C)CCO)ccc1-2 -0.46%
CCS(=O)(=O)N1CCN(c2ccccn2)CC1 -0.21%
Cn1nnnc1SCC(=O)N(C1CCCCC1)C1CCS(=O)(=O)C1 (centres undefined) -0.03%
CCC(=O)NCCc1nc2cc(NC(=O)Nc3ccccc3)ccc2n1C 1.28%
CC(NC(=O)c1ccc(F)cc1Cl)C1CC2CCC1C2 (centres undefined) 1.15%
COCc1cc(C)nc(SCC(=O)Nc2ccc(N3CCOCC3)cc2)c1C#N 1.56%
COCc1cc(C)nc(SCC(=O)Nc2cc(C(F)(F)F)ccc2N2CCOCC2)c1C#N 1.23%
CC(=O)CC(C)(C)n1nnc(-c2ccccc2)n1 1.03%
COc1ccc(CNC(=O)N2CCN(c3ccc(F)cc3)CC2)cc1 0.79%
Nn1c(SCc2cccc3ccccc23)nnc1-c1ccco1 0.35%
Cn1c(SCc2ccccc2)nnc1-c1ccco1 3.37%
Cc1ccc(SCCOCCN2CCOCC2)cc1 -1.12%
Cc1sc2nc(C(C)C)nc(SCC(=O)N3c4ccccc4CC3C)c2c1C (centres undefined) 16.1%
Cc1sc2nc(C3CC3)nc(SCC(=O)N3CCCc4ccccc43)c2c1C 20.9%
CCc1nc(SCC(=O)N2CC(=O)Nc3ccccc32)c2c(C)c(C)sc2n1 0.22%
Cc1sc2nc(C3CC3)nc(SCC(=O)N3CCc4ccccc4C3)c2c1C 1.85%
COc1ccccc1N=Nc1nc(-c2ccccc2)c(-c2ccccc2)[nH]1 12.4%
CC(C)CNC(=O)COC(=O)CNC(=O)c1cc(Cl)cc([N+](=O)[O-])c1 1.69%
COC(=O)C1=C(C)N(c2ccccc2)/C(=C/c2ccco2)C1=O 0.77%
CCc1ccc(NCCC(=O)c2ccc(Br)cc2)cc1 0.86%
CCS(=O)(=O)N1CCCC(C(=O)Oc2ccc(Br)cc2)C1 (centres undefined) -0.04%
O=C(O)c1cccc(NC(=O)c2cn(-c3ccccc3)nc2-c2ccc([N+](=O)[O-])cc2)c1 19%
COc1ccc(-c2oc(=O)c3cc(OC)c(OC)cc3c2/C=C/c2ccc(F)cc2)cc1 5.33%
COc1cc(OC)cc(-c2oc(=O)c3cc(OC)c(OC)cc3c2/C=C/c2ccc(F)cc2)c1 3.91%
Cc1cc(N(C(=O)c2ccco2)C(C(=O)NC2CCCCC2)c2ccccc2)ccc1-n1cnnn1 (centres undefined) 0.41%
CCN(CC)c1ccc(NC(=O)C(C)C)cc1 0.56%
COc1cccc(N2CCN(S(=O)(=O)c3c(C)[nH]c(C)c3C(=O)N3CCCCC3)CC2)c1 1.56%
Cc1[nH]c(C)c(S(=O)(=O)N2CCN(c3cccc(Cl)c3)CC2)c1C(=O)N1CCCC1 0.18%
Cc1[nH]c(C)c(S(=O)(=O)N2CCN(c3cccc(C(F)(F)F)c3)CC2)c1C(=O)N1CCCC1 2.4%
Cc1[nH]c(C)c(S(=O)(=O)N2CCN(c3ccccc3)CC2)c1C(=O)N1CCCCC1 0.61%
Cc1nc(SCC(=O)NCc2ccco2)c2c(=O)n(C)c(=O)n(CC(C)C)c2n1 1.51%
O=c1c2c(n3cnnc3n1C1CCCCC1)-c1ccccc1CC21CCCCC1 3.08%
O=C(CCn1nnc2ccccc2c1=O)N[C@@H](Cc1ccccc1)C(=O)O 2%
COc1ccc(OC)c(CN2CCN(C(=O)c3ccco3)CC2)c1 0.83%
CNC(=O)CN1C(=O)NC(Cc2c[nH]c3ccccc23)C1=O (centres undefined) 2.1%
CC(C)(C)OC(=O)CN1C(=O)NC(Cc2c[nH]c3ccccc23)C1=O (centres undefined) -0.27%
CC1CN(C(=O)/C=C/c2ccc(SC(F)F)cc2)CC(C)O1 (centres undefined) 1.82%
Cc1occc1-c1nnc(SCC(N)=O)n1Cc1ccccc1 1%
COC(=O)c1cccnc1NC(=S)NC1CCCCC1 0.64%
CC(C)OC(=O)c1ccc(Cn2nnc3ccccc3c2=O)cc1 12.4%
Cc1ccc(O)c(NC(=S)NC(=O)c2ccc(-c3ccc(Cl)cc3)o2)c1 -0.16%
Cc1ccc(O)c(NC(=S)NC(=O)CC(C)C)c1 0.23%
CC(C)(C)c1ccc(C2C(C(=O)c3ccco3)=C(O)C(=O)N2CC2CCCO2)cc1 (centres undefined) 8.05%
Cc1ccccc1Cn1c(=O)n(CCCC(=O)NCc2ccco2)c(=O)c2sccc21 3.02%
O=C(CCn1c(=O)c2ccccc2n(Cc2cc(=O)n3ccccc3n2)c1=O)NCc1ccco1 64%
O=C(CCCn1c(=O)c2sccc2n(CC(=O)NCc2ccco2)c1=O)NCc1ccco1 -0.82%
Cc1cccc2nc(Cn3c(=O)n(CCC(=O)NCc4ccco4)c(=O)c4sccc43)cc(=O)n12 10.2%
O=C(C1=C[C@@H](c2coc3ccccc3c2=O)C[C@@H](OCc2ccc(CO)cc2)O1)N1CCN(Cc2ccc3c(c2)OCO3)CC1 4.77%
COC(=O)c1cc(S(=O)(=O)NCCc2cccc(C)c2)cn1C 0.96%
CC(C)(C)c1csc(NC(=O)Nc2ccccc2)n1 17.7%
COc1ccccc1CNC(=O)Cc1csc(NC(=O)Nc2ccccc2OC)n1 7.68%
O=C(CCCCCNC(=O)N1CCn2c1nc1ccccc12)N[C@@H](Cc1ccccc1)C(=O)O 0.73%
Cc1ccc2c(Cl)cc(Cl)c(OCC(=O)Nc3ccc(C)c(S(=O)(=O)N(C)C)c3)c2n1 1.79%
Cc1cccn2c(=O)c(/C=C(\C#N)C(=O)NCc3ccco3)c(N3CCOCC3)nc12 1.08%
CCN1CCN(c2nc3c(C)cccn3c(=O)c2/C=C(\C#N)C(=O)NC)CC1 2.17%
Cc1cccn2c(=O)c(/C=C(\C#N)C(=O)NCc3ccco3)c(N3CCC(C(N)=O)CC3)nc12 2.25%
CNC(=O)/C(C#N)=C/c1c(N2CCN(c3ccccc3)CC2)nc2c(C)cccn2c1=O 14.9%
COC(=O)[C@H](CCSC)NC(=O)NCCc1ccccc1F 0.16%
CC1CCN(Cc2c(C(=O)N/N=C/c3ccc(OC(C)C)cc3)nnn2-c2nonc2N)CC1 3%
COc1ccc(C2C3=C(CC(C)(C)CC3=O)N(C)C3=C2C(=O)CC(C)(C)C3)cc1OC 4.11%
COC(=O)C1=C(N)Oc2cc(C)n(CCCn3ccnc3)c(=O)c2C1c1cccc(Cl)c1 (centres undefined) 1.81%
COc1ccc(-c2cc(C(=O)N3CCCCC3)c3ccccc3n2)cc1 0.19%
O=C(N/N=C/c1ccc2c(c1)OCO2)c1cc(-c2ccccc2)nc2ccccc12 1.93%
CCOc1ccc(-c2cc(C(=O)N/N=C(\C)c3cccnc3)c3ccccc3n2)c(OCC)c1 0.9%
O=C(N/N=C/c1ccc2c(c1)OCO2)c1cc(-c2ccccc2Cl)nc2ccccc12 4.7%
CCOc1ccc(-c2cc(C(=O)O)c3ccccc3n2)cc1 8.94%
COc1ccc(-c2cc(C(=O)N3CCN(c4ncccn4)CC3)c3ccccc3n2)c(OC)c1 0.07%
COc1ccc(CN(C)CC(=O)Nc2ccccc2C(F)(F)F)c(OC)c1 0.3%
CCOC(=O)C1CCCN(C(=O)c2cccc(S(=O)(=O)N(C)c3ccc(C)cc3)c2)C1 (centres undefined) 0.68%
Cc1cccc(/C=N/NC(=O)c2cccc(NC(=O)c3ccccc3)c2)n1 1.75%
CC1(C)CC(=O)C=C(NNC(=O)c2ccc(N)cc2)C1 1.88%
O=C(CN(C(=O)c1csnn1)c1cccc2c1CCCC2)NCc1ccc(F)cc1 1.67%
CCOC(=O)c1c(CN2CCOCC2)oc2ccc(OC(C)=O)cc12 2.6%
COc1ccc(OCc2cc(C(=O)N3CCCC(CO)C3)no2)c2ccccc12 (centres undefined) 3.56%
CC1CC(C)(C)NC(=S)N1CC(=O)N1CCN(Cc2ccccc2)CC1 (centres undefined) -0.71%
Clc1ccc(OCc2nnc(-c3ccccc3Br)o2)cc1 11.5%
COc1ccc(-c2nc(CN3CCC(C(=O)N4CCc5ccccc54)CC3)c(C)o2)cc1OC 0.12%
O=C(O)CCC(=O)N1N=C(c2cccs2)CC1c1cn(-c2ccccc2)nc1-c1ccccc1 (centres undefined) 1.96%
COc1ccc(-c2nn(-c3ccccc3)cc2C2CC(c3cccs3)=NN2C(=O)CCCC(=O)O)cc1 (centres undefined) 6.41%
